Where a name gives a salt, the structure may show the parent alone.
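Further: immunostained co-cultures imaged by high-content microscopy, Z-score per plate against mean and SD of 0.1% DMSO wells, compounds added on differentiation day 18, analysed day 21.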

This test deals with hN + hpA co-culture (H1 iNGN2 human neurons + human primary astrocytes). The test can be described thus: presynaptic density (SYNAPSIN1 puncta per MAP2 neurite area), Z-score vs DMSO controls; higher = more presynaptic puncta (synapse-promoting). Conditions: 3 µM; 72 h.
In the case of `CC(C)C[C@H](NC(=O)[C@@H](NC(=O)c1cccc(-c2ccccc2)n1)[C@@H](C)O)B(O)O`, the “presynaptic density (Z-score)” value was -3.12.

For the molecule `Cc1cc(Nc2cc(CN3CCOCC3)c3nc(C)c(Cc4ccc(Cl)cc4F)n3n2)n[nH]1`, the “presynaptic density (Z-score)” value was -1.8.

In the case of `N#CC1(c2ccc(NC(=O)c3cccnc3NCc3ccncc3)cc2)CCCC1` [Apatinib], the “presynaptic density (Z-score)” value was -1.31. Next, `Cc1[nH]c(/C=C2\C(=O)Nc3ccc(S(=O)(=O)N(C)c4cccc(Cl)c4)cc32)c(C)c1C(=O)N1CCN(C)CC1`: 0.365; `CS(=O)(=O)N1CCN(Cc2cc3nc(-c4cccc5[nH]ncc45)nc(N4CCOCC4)c3s2)CC1` [GDC 0941 bismesylate]: 1.26. Turning to `Cc1noc(-c2ccc(CSCCC(=O)O)cc2)c1NC(=O)OC(C)c1ccccc1Cl` (centres undefined), the “presynaptic density (Z-score)” value was 0.975. On to `COc1ccc([C@]2(C#N)CC[C@@H](C(=O)O)CC2)cc1OC1CCCC1` [Cilomilast], for which the “presynaptic density (Z-score)” value was -0.137.

As for `CCc1c(C(=O)NCCc2ccc(N3CCCCC3)cc2)[nH]c2ccc(Cl)cc12`, the “presynaptic density (Z-score)” value is -0.684. In the case of `CCCCCCCCc1ccc(CCC(N)(CO)CO)cc1` [Fingolimod (FTY720) HCl], the “presynaptic density (Z-score)” value was determined as 0.342.

As for `NC1(Cc2ccc(Cl)cc2)CCN(c2ncnc3[nH]ccc23)CC1`, the “presynaptic density (Z-score)” value was -0.622. `COc1ccc(-c2nc3cc(C4=NNC(=O)CC4C)ccc3[nH]2)cc1` (centres undefined) [Pimobendan]: the “presynaptic density (Z-score)” value was -0.704. For the molecule `O=C1NC(=O)/C(=C/c2ccc(-c3ccc(F)cc3O)o2)S1`, the “presynaptic density (Z-score)” value was found to be 0.652. Consider `O=C(NNc1nc2cc(F)ccc2n2cccc12)c1cnccn1`, for which the “presynaptic density (Z-score)” value was -1.29. Consider `S=C=Nc1cccc(NC(=S)NCCCCNC(=S)Nc2cccc(N=C=S)c2)c1`, for which the “presynaptic density (Z-score)” value turned out to be 0.95. With `CC(C)C[C@H](NC(=O)CNC(=O)c1cc(Cl)ccc1Cl)B(O)O`, the “presynaptic density (Z-score)” value was -3.07. Next, `O=C(Nc1ccccc1)c1cc([N+](=O)[O-])ccc1Cl`: -0.00538; `Cn1cnc2c(F)c(Nc3ccc(Br)cc3Cl)c(C(=O)NOCCO)cc21`: 0.953; `C[C@@H](c1ncncc1F)[C@](O)(Cn1cncn1)c1ccc(F)cc1F`: 0.265. Consider `CCN(CC)CCNC(=O)c1cc(Cl)c(N)cc1OC` [MetoclopraMide HCl], for which the “presynaptic density (Z-score)” value amounted to 0.023.

As for `CC(C)[C@H](O)C(=O)N[C@@H](C)C(=O)N[C@@H]1C(=O)N(C)CCc2ccccc21`, the “presynaptic density (Z-score)” value was -0.185. Consider `COc1cc2/c(=N/c3ccc(Br)cc3F)nc[nH]c2cc1OCC1CCN(C)CC1` [Vandetanib (ZD 6474)], for which the “presynaptic density (Z-score)” value worked out at 0.993. With `O=C(C[S+]([O-])Cc1ccco1)NC/C=C\COc1cc(CN2CCCCC2)ccn1` (centres undefined) [Lafutidine], the “presynaptic density (Z-score)” value is -0.624. In the case of `CC(=O)O[C@]1(C(C)=O)CC[C@H]2[C@@H]3C=C(Cl)C4=CC(=O)[C@@H]5C[C@@H]5[C@]4(C)[C@H]3CC[C@@]21C` [Cyproterone acetate], the “presynaptic density (Z-score)” value was -0.989. Regarding `CCn1c(-c2nonc2N)nc2c(C#CC(C)(C)O)ncc(OC[C@H]3CCCNC3)c21`, the “presynaptic density (Z-score)” value was -0.664. Take `COc1cc2ncnc(Nc3ccc(Cl)cc3F)c2cc1OC`: the “presynaptic density (Z-score)” value is -0.982.

Consider `O=C(O)CCc1ccc(NCc2cccc(Oc3ccccc3)c2)cc1` [4-[[(3-Phenoxyphenyl)methyl]amino]benzenepropanoic acid], for which the “presynaptic density (Z-score)” value is -0.812. As to `N#Cc1ccc(C(c2ccc(C#N)cc2)n2cncn2)cc1`, the “presynaptic density (Z-score)” value is 0.0621. In the case of `CNC(=O)c1ccccc1Nc1nc(Nc2ccc(N3CCOCC3)cc2OC)ncc1Cl`, the “presynaptic density (Z-score)” value amounted to 0.092. Turning to `NS(=O)(=O)c1ccc(NC(=O)Nc2ccc(F)cc2)cc1`, the “presynaptic density (Z-score)” value turned out to be 0.585.

`CCOC(=O)N1CCC(=C2c3ccc(Cl)cc3CCc3cccnc32)CC1` [Loratadine]: the “presynaptic density (Z-score)” value worked out at 1.78. Turning to `COc1c(O)cc2c(c1O)[C@@H]1O[C@H](CO)[C@@H](O)[C@H](O)[C@H]1OC2=O`, the “presynaptic density (Z-score)” value amounted to 0.361. Turning to `COc1ccc(CNCc2cccc3ccccc23)cc1`, the “presynaptic density (Z-score)” value was -1.02.

Turning to `CC(C)(C)c1cc(C(C)(C)C)c(NC(=O)c2c[nH]c3ccccc3c2=O)cc1O` [Ivacaftor (VX-770)], the “presynaptic density (Z-score)” value stood at 0.324. In the case of `COc1ccc(C(=O)Nc2sc3c(c2C(N)=O)CCCC3)cc1OC` it was 0.457; in that of `CC(C)(C#N)c1cc(Cn2cncn2)cc(C(C)(C)C#N)c1`, -0.628. For `CCOC(=O)C1=C(N)Oc2ccc(Br)cc2C1C(C#N)C(=O)OCC` (centres undefined), the “presynaptic density (Z-score)” value was found to be 0.81. Turning to `CCN(CC)C(=O)/C(C#N)=C/c1cc(O)c(O)c([N+](=O)[O-])c1` [Entacapone], the “presynaptic density (Z-score)” value is 0.44. Consider `CCOc1ccc(Cc2cc([C@@H]3O[C@H](CO)[C@@H](O)[C@H](O)[C@H]3O)ccc2Cl)cc1` [Dapagliflozin], for which the “presynaptic density (Z-score)” value came out at 0.756. `O=C(O)/C=C/c1ccc(Cn2ccnc2)cc1` [Ozagrel]: the “presynaptic density (Z-score)” value was -0.554.

The values above are taken from the supplement of paper PMC10121225.
